Here are results for 76 molecules from PubChem BioAssay AID1259421 (Broad Institute, 2018).

Where “and” joins values, the source holds several entries; their conditions need not be identical. Identical values can stand only once. About 610 (9.5%) of roughly 6,400 compounds were called active. This is one part of a sample in which actives are shown more often than they occur. Rule as the data show it: active = activity change below about -70%; inconclusive = no clear call, values can overlap the other calls; inactive = above that. Some compounds were tested as several samples or in several runs, with calls that do not always agree.

The experiment in a line: T. gondii ME49Luc in HeLa cells, luciferase assay, 72 h, no IFN-y (AID 1259421). Conditions: stronger effect = lower value, concentration not given here.
For the molecule `CCc1ccccc1OC[C@@H](O)CN[C@H]1CCCc2ccccc21`, the activity change, negative = inhibition is 23.1% (inactive) and 15.7% (inactive). For the molecule `CN(C)C(=O)C(=O)c1cn(C)c2cc(Cl)c(C(=O)N3CCC(Cc4ccc(F)cc4)CC3)cc12`, the activity change, negative = inhibition was -34.4% (inactive).

Turning to `COc1cc2ncnc(Nc3ccc(F)c(Cl)c3)c2cc1NC(=O)/C=C/CN1CCCCC1`, the activity change, negative = inhibition is -80.3% (active). On to `CC(C)n1cnc2c(NCc3ccccc3)nc(NCCCO)nc21`, for which the activity change, negative = inhibition is 0.139% (inactive). Under `Fc1cc(-c2cccc3ncc(-c4cnn(C5CCNCC5)c4)nc23)cc(F)c1CN1CCOCC1` stands 6.9% (inactive); under `CCOc1cc2ncc(C#N)c(Nc3ccc(OCc4ccccn4)c(Cl)c3)c2cc1NC(=O)/C=C/CN(C)C`, -78.7% (active); under `Cc1cc(Nc2cc(CN3CCOCC3)c3nc(C)c(Cc4ccc(Cl)cc4F)n3n2)n[nH]1`, -76.1% (active).

With `COc1cc2c(cc1OC(C)C)[C@H](c1ccc(Cl)cc1)N(c1ccc(N(C)CC3CCC(N4CCN(C)C(=O)C4)CC3)cc1)C(=O)C2` (stereo partly specified), the activity change, negative = inhibition was -56.4% (inactive). For `CN1CCc2c(c3ccccc3n2Cc2ccc(C(=O)NO)cc2)C1` the value was -47% (inactive); for `CC[C@H](Nc1ncnc2nc[nH]c12)c1nc2cccc(F)c2c(=O)n1-c1ccccc1`, 0.609% (inactive).

In the case of `CCCCCCCCc1ccc(CCC(N)(CO)CO)cc1`, the activity change, negative = inhibition is -79.3% (active) and -52.1% (inactive). For `O=c1c2cc(O)c(O)cc2oc2cc(O)c(C3O[C@H](CO)[C@H](O)[C@@H](O)[C@H]3O)c(O)c12` (stereo partly specified) the value was 3.15% (inactive).

In the case of `O=C1C=CC(=O)C2=C1C1c3ccccc3C2c2ccccc21`, the activity change, negative = inhibition was -2.66% (inactive). Turning to `C#C[C@]1(O)CCC2C3CCc4cc(OC5CCCC5)ccc4C3CC[C@@]21C` (stereo partly specified), the activity change, negative = inhibition was 33.4% (inactive). Under `COc1ccc(CCN(C)CCc2ccc(OC)c(OC)c2)cc1OC` stands 7.34% (inactive) and -3.3% (inactive); under `Cc1ccnc(NC(=O)C(C)c2cccc(C(=O)c3ccccc3)c2)c1` (stereo unspecified), 48.4% (inactive). For `C[C@]12CC[C@H](O)CC1=CCC1C2CC[C@]2(C)C(n3cnc4ccccc43)=CCC12` (stereo partly specified) the value was -67.5% (inactive); for `COc1c(C)c2c(c(O)c1C/C=C(/C)CCC(=O)O)C(=O)OC2`, -79.6% (active); for `CCCN(CCc1cccs1)[C@H]1CCc2c(O)cccc2C1`, 10.9% (inactive). For `Nc1nnc(Sc2ncc([N+](=O)[O-])s2)s1` the value was 9.53% (inactive); for `O=C(Nc1ccncc1)c1cc([N+](=O)[O-])ccc1Cl`, -81.1% (active) and -86.9% (active).

Take `COC(=O)C1=C(C)NC(C)=C(C(=O)OC/C=C/c2ccccc2)C1c1cccc([N+](=O)[O-])c1` (stereo unspecified): the activity change, negative = inhibition was -14.8% (inactive). For the molecule `C[C@H]1O[C@@H](n2cc(F)c(=O)[nH]c2=O)[C@H](O)[C@@H]1O`, the activity change, negative = inhibition was -95% (active). Under `CON(C)C(=O)N1N=C(c2cc(F)ccc2F)S[C@@]1(CCCN)c1ccccc1` stands -53.7% (inactive). Under `CC(COc1ccccc1)NC(C)[C@H](O)c1ccc(O)cc1` (stereo partly specified) stands 7.25% (inactive) and 9.37% (inactive); under `O=c1c(-c2cc(O)c(O)c(O)c2)coc2cc(O)c(O)c(O)c12`, 8.75% (inactive). For `C/C(=N\NC(=O)[C@@H]1C(=O)NC[C@H]1c1ccccc1)c1cccc(Br)c1` the value was 1.33% (inactive).

On to `CC(=O)OCC(=O)[C@@]1(O)CCC2C3CCC4=CC(=O)CC[C@]4(C)[C@@]3(F)[C@@H](O)C[C@@]21C` (stereo partly specified), for which the activity change, negative = inhibition was -4.8% (inactive). For `O=C(Nc1ccc(O)cc1)c1ccccc1O` the value was 30.3% (inactive); for `Oc1ccc2c(c1)OCC1(O)Cc3cc(O)c(O)cc3C21` (stereo unspecified), -0.693% (inactive). For `O=C1NC(=O)C(c2cnc3ccccn23)=C1c1cn2c3c(cc(F)cc13)CN(C(=O)N1CCCCC1)CC2` the value was -84.1% (active); for `O=C(NCCCN1CCOCC1)c1ccc(Cl)cc1`, 10.9% (inactive). `CC(C)[C@H](C(=O)Nc1ccc(C(=O)NO)cc1)c1ccccc1`: the activity change, negative = inhibition is -78.5% (active). For `CCOC(=O)C1CN(Cc2ccccc2)C(=O)C1=O` (stereo unspecified) the value was 16.6% (inactive) and 1.66% (inactive); for `Nc1ncnc2c1ncn2CCOCP(=O)(O)O`, 5.36% (inactive); for `O=C1NC(=O)C2(CCOc3ccc(F)cc32)N1` (stereo unspecified), 17.5% (inactive).

Regarding `CC(=O)OCCN1C(=O)c2c(C)nc3ccc(S(=O)(=O)N4CCOCC4)cc3c2C1=O`, the activity change, negative = inhibition was -1.17% (inactive). For `Cc1csc(-c2nnc(Nc3ccc(Oc4ncccc4-c4ccnc(N)n4)cc3)c3ccccc23)c1` the value was -85.1% (active); for `O=C(C(c1ccccc1)c1ccccc1)N1CCN(CC(O)COc2cccc3ncccc23)CC1` (stereo unspecified), 10.1% (inactive); for `c1ccc(Oc2cccnc2)cc1`, 5.26% (inactive). Under `CCCCCCCC/C=C\CCCCCCCC(=O)N[C@@H](CO)Cc1ccc(O)cc1` stands 4.92% (inactive).

For the molecule `COc1ccc(/C=C/C(=O)c2cc(O)ccc2O)cc1`, the activity change, negative = inhibition is 13.6% (inactive). For `CCOCCn1c(C2CCN(CCc3ccc(C(C)(C)C(=O)O)cc3)CC2)nc2ccccc21` the value was 20.9% (inactive); for `NS(=O)(=O)c1cc2c(cc1Cl)NC=NS2(=O)=O`, -6.64% (inactive) and 2.69% (inactive); for `FC(F)(F)C(F)(F)C(F)(F)C(F)(F)C(F)(F)C(F)(F)C(F)(F)C(F)(F)Br`, 2.95% (inactive).

For the molecule `COc1cc(-c2ncn(/C=C\C(=O)OC(C)C)n2)cc(C(F)(F)F)c1`, the activity change, negative = inhibition is -86.8% (active). For `Nc1nc(Cl)nc2c1ncn2[C@@H]1O[C@H](CO)[C@@H](O)[C@@H]1F` the value was -81.3% (active); for `CCCCCCCCCCCCCCCC(=O)OC1C(SC)OC(C(NC(=O)C2CC(CCC)CN2C)C(C)Cl)C(O)C1O` (stereo unspecified), -9.26% (inactive).

On to `Cc1c(C(=O)Nc2ccc(N3CCC(N4CCOCC4)CC3)c(C#N)c2)cnn1-c1ccc(Cl)cc1`, for which the activity change, negative = inhibition is -92.1% (active). Under `CCCCCCCC/C=C/CCCCCCCC(=O)NCCO` stands -10.5% (inactive).

`CC[C@@H](C(=O)C(C)[C@@H](O)[C@H](C)CCc1ccc(C)c(O)c1C(=O)O)C1OC(CC)(C2CC[C@](O)(CC)[C@H](C)O2)C[C@@H]1C` (stereo partly specified): the activity change, negative = inhibition was -85.8% (active). Under `Oc1ccc(Cl)c2cccnc12` stands 17.5% (inactive) and 6.79% (inactive); under `O=[N+]([O-])c1cncn1CCN1CCOCC1`, 23.6% (inactive); under `CN(CC(=O)O)C(=N)N`, 15.6% (inactive).

In the case of `CC[C@]12CCCN3CCc4c(n(c5ccccc45)[C@](O)(C(=O)OC)C1)[C@@H]32`, the activity change, negative = inhibition is 8.44% (inactive) and 5.97% (inactive). Under `Cc1ccccc1N=C(N)Nc1ccccc1C` stands 5.45% (inactive) and 4.9% (inactive); under `Cc1c(Cn2ccnc2)c2ccccc2n1CCC(=O)O`, 13% (inactive).

Regarding `OC1C(O)C(O)C(O)C(O)C1O` (stereo unspecified), the activity change, negative = inhibition was 18.3% (inactive). Under `NC(CSSCC(N)C(=O)O)C(=O)O` (stereo unspecified) stands 13.9% (inactive); under `N=C1CCCN1Cc1[nH]c(=O)[nH]c(=O)c1Cl`, 3.86% (inactive). For `CC(=O)Nc1ccc(C(=O)Nc2ccccc2N)cc1` the value was 31.2% (inactive) and 45.5% (inactive). For `CC[C@@H]1OC(=O)C[C@@H](O)[C@H](C)[C@@H](O[C@@H]2O[C@H](C)[C@@H](O)[C@H](N(C)C)[C@H]2O)[C@@H](CCN2C[C@H](C)C[C@H](C)C2)C[C@@H](C)C(=O)/C=C/C(C)=C\[C@@H]1CO[C@@H]1O[C@H](C)[C@@H](O)[C@@H](OC)[C@H]1OC` the value was 17.5% (inactive); for `O=C1Cc2c([nH]c3ccc(Br)cc23)-c2ccccc2N1`, 406% (inactive) and -6.73% (inactive).

Consider `CCc1cn([C@H]2C[C@H](O)[C@@H](CO)O2)c(=O)[nH]c1=O`, for which the activity change, negative = inhibition is 13.9% (inactive). In the case of `Nc1cc2ncnc(Nc3cccc(Br)c3)c2cc1N`, the activity change, negative = inhibition was 4.16% (inactive).

For the molecule `O=C1NC(O)CCN1[C@@H]1O[C@H](CO)[C@@H](O)[C@H]1O` (stereo partly specified), the activity change, negative = inhibition is -5.72% (inactive). Consider `CO/N=C(/C(=O)N[C@@H]1C(=O)N2C(C(=O)OCOC(=O)C(C)(C)C)=C(/C=C/c3scnc3C)CS[C@H]12)c1csc(N)n1`, for which the activity change, negative = inhibition is 2.91% (inactive). For `O=C(Nc1cccc(Cl)c1)Nc1ncc(CCNc2ncnc3ccsc23)s1` the value was -92.1% (active); for `O=C(Nc1cc(Cl)cc(Cl)c1O)c1c(O)c(Cl)cc(Cl)c1Cl`, 1.68% (inactive). Under `O=C1C(c2c(O)[nH]c3ccccc23)=Nc2ccccc21` stands -5.14% (inactive); under `CC(=O)OCC(=O)[C@@]1(O)CCC2C3CCC4=CC(=O)CC[C@]4(C)C3C(=O)C[C@@]21C` (stereo partly specified), -24.8% (inactive).

As to `N#CCNC(=O)c1ccc(-c2ccnc(Nc3ccc(N4CCOCC4)cc3)n2)cc1`, the activity change, negative = inhibition is -88.6% (active).

As for `C=CC(=O)Nc1cccc(Nc2nc(Nc3ccc(N4CCN(C(C)=O)CC4)cc3OC)ncc2C(F)(F)F)c1`, the activity change, negative = inhibition is 15.7% (inactive). For `Cc1ccccc1N1CCN(S(=O)(=O)CC23CCC(C[C@@H]2NC(=O)[C@@H](N)CCS(C)(=O)=O)C3(C)C)CC1` (stereo partly specified), the activity change, negative = inhibition was 1.28% (inactive) and 5.87% (inactive). Under `COCC(=O)O[C@]1(CCN(C)CCCc2nc3ccccc3[nH]2)CCc2cc(F)ccc2[C@@H]1C(C)C` stands -74.4% (active) and -72.6% (active).

Turning to `COc1ccccc1N1CCN(CC(C(=O)NC(C)(C)C)c2ccccc2)CC1` (stereo unspecified), the activity change, negative = inhibition was 6.24% (inactive).
